Bioassay records (PubChem BioAssay)
Lassa entry inh: Lassa virus entry inhibition; AID 540256; Lassa virus pseudotype entry inhibition, cell reporter; Potency, µM (top dose mostly 37.9 µM), for the others: at the highest dose activity change, negative = inhibition, most hits filed as inhibitors; 300,000 tested, 1.2% active; calls by dose curve; tested in HEK293 cells; note: potency is the fitted concentration of half-maximal effect; nearly all actives have a fitted effect of over 50% in size
HCV inh: HCV inhibition | AID 651820 | Huh7.5.1 HCVcc-Cre infection, luciferase reporter, 44 h | Potency, µM (doses to about 41.8 µM), inactives show top-dose activity change, negative = inhibition, actives largely listed as inhibitors | 340,000 tested, 3.4% active; note: potency is the fitted concentration of half-maximal effect
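1,000 cells/well; 4 h culture; + compound; + HCVcc-Cre (~0.5 moi); 44 h; luciferase substrate, RT 15 min; read 15 sec.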
Pf growth 48h: P. falciparum growth inhibition at 48 hours (one generation) | P. falciparum luciferase growth in erythrocytes, 48 h | Potency, µM (doses to about 28.7 µM), without a hit: at the highest dose activity change, negative = inhibition, actives largely listed as inhibitors | 310,000 tested, 5.9% active | AID 504832; note: potency is the fitted concentration of half-maximal effect
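Here the parasites carry a stable luciferase gene and grow inside erythrocytes in Albumax-based RPMI medium with compound for one erythrocytic cycle. Activity is scored as loss of luminescent signal.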
Pf growth 96h: P. falciparum growth inhibition at 96 hours; 320,000 tested, 6.9% active; P. falciparum luciferase reporter growth, 96 h; Potency, µM (titrated, usually from 28.7 µM), for the others: at the top dose activity change, negative = inhibition, actives largely listed as inhibitors; note: potency is the fitted concentration of half-maximal effect
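Plates of compound plus infected erythrocytes (2% hematocrit, 0.05% parasitemia final) incubate 96 hours, 37 C, 5% CO2. Detection reagent added; reduced luminescence from the parasites' luciferase reporter flags inhibition.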
HCMV antiviral: blocks human cytomegalovirus replication | HFF cells, HCMV-luciferase reporter, 72 h; hits give low values | 410,000 tested, 4.5% active | activity change, negative = inhibition, % at 57.5 µM | AID 1259415; in the data active = activity change below about -60%; inconclusive = no clear call, values can overlap the other calls; inactive = above about -39%
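Inhibition of viral replication was scored as loss of reporter luminescence in HFFs infected with HCMV-luciferase (MOI 1 PFU/cell) for 72 h; compounds tested at 2 doses, normalized to buffer and Salinomycin controls.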
MARV entry inh: blocks Marburg virus binding to or entry into cells. 300,000 tested, 1.8% active. Potency, µM (top dose mostly 37.8 µM), for the others: at the highest dose activity change, negative = inhibition, most hits filed as inhibitors. AID 540276. Marburg virus pseudotyped entry inhibition, cell reporter; calls by dose curve; tested in HEK293 cells; note: potency is the fitted concentration of half-maximal effect
* = called active by the depositor; ? = inconclusive; / = no result given; [ ] = remark or other dose. Only some compounds are listed: those with a hit (about 14% of all), similar ones and a draw of the others. Unless noted, calls come from the whole dose curve; as a rule, active = well fitted inhibition curve with a large enough effect; inconclusive = small, poorly fitted or top-dose-only effect, or another doubt; inactive = no such curve, though single readings can be large or run the other way. % is set by controls: 0 for no effect and ±100 for the full control effect.

SMILES | Lassa entry inh | HCV inh | Pf growth 48h | Pf growth 96h | HCMV antiviral | MARV entry inh
CCOC(=O)N1CCc2c(sc(NC(=O)c3ccc(S(=O)(=O)N4CCCC4)cc3)c2C#N)C1 | / | ? | 12µM* | ? | -3 | /
COc1ccc(C2=CC(c3ccc(OC)c(OC)c3)c3c(c4ccccc4oc3=O)O2)cc1OC (stereo not drawn) | / | 10µM* | 2.6µM* | 8.3µM* | -64* | /
Nc1nc(N2CCN(C(=O)c3ccco3)CC2)nc2ccc(Br)cc12 | ? | 11µM* | 35% | 34% | / | ?
N#CC(C#N)=C(N)/C(C#N)=C/c1cc(O)c(O)c(O)c1 | / | -1% | 12µM* | 9.3µM* | 66 | /
CCN(Cc1ccccc1)C(=O)Cn1ncc2c(=O)oc3ccc(C)cc3c21 | 1%[46.1 µM] | / | / | / | 6 | 7%[46.1 µM]
O=c1oc2ccccc2cc1-c1nc2c(s1)CCCC2 | 2.9µM* | -18% | 279% | 164% | -21 | ?
COc1ccc(CNC(=O)CCS(=O)(=O)c2ccc3c(c2)CC(C)N3C(=O)C2CC2)cc1 (stereo not drawn) | ? | -5% | -14% | 38% | -29 | /
O=C1C(Cl)=C(NCCN2CCOCC2)C(=O)c2ccccc21 | ? | ? | ? | ? | -10 | ?
CC1CCc2c(cc(-c3ccccc3)n2-c2ccc(C(=O)NC(C)C)cc2)C1 (stereo not drawn) | ? | / | / | / | -99* | /
CCOC(=O)c1c(NC(=O)/C=C/c2ccc(OCC)cc2)sc2c1CCCC2 | -12%[46.1 µM] | / | / | / | 6 | -7%[46.1 µM]
O=[N+]([O-])c1cccc(S(=O)(=O)c2ccc(N3CCCCC3)c([N+](=O)[O-])c2)c1 | -10% | 8.9µM* | -26% | -5% | -20 | -20%
CC(C)c1ccc(C(=O)NCCCN2CCN(CCCNC(=O)c3ccc(C(C)C)cc3)CC2)cc1 | 11µM* | ? | ? | ? | -80* | ?
O=C(c1cc(-c2ccc(Cl)cc2)on1)N(Cc1cccc(F)c1)Cc1ccco1 | -12%[46.1 µM] | / | / | / | 1 | ?
COc1ccccc1-c1nnc(C2CCN(C(=O)c3cccc(Cl)c3)CC2)o1 | -19%[46.1 µM] | / | / | / | -92* | -23%[46.1 µM]
O=C(COC(=O)c1ccc(O)cc1)c1ccc(S(=O)(=O)N2CCCCC2)cc1 | ? | ? | 2.9µM* | ? | 110 | 12%
COc1ccc(-n2cc(C(=O)Nc3cc(F)ccc3F)c3ccccc3c2=O)cc1 | 0%[46.1 µM] | / | / | / | ? | /
CC(C)(C)c1cc(CCC(=O)NNC(=O)c2ccco2)cc(C(C)(C)C)c1O | 1% | ? | -8% | ? | -27 | 8.9µM*
Cn1c(-c2ccccc2)cnc1SCc1nc2ccccc2c(=O)[nH]1 | -3% | ? | 198% | 2.3µM* | 52 | -20%
O=C(COC(=O)c1n[nH]c2ccccc12)NC1CCCCC1 | -2% | -27% | / | / | -5 | 6%
COc1ccc(-n2c(=O)c3c4c(sc3n(Cc3ccc(F)cc3)c2=O)CN(C(C)=O)CC4)c(OC)c1 | / | / | / | / | 12 | 35%[46.1 µM]
CCC1CCc2nc3sc(C(=O)Nc4ccc(F)cc4F)c(N)c3cc2C1 (stereo not drawn) | 11%[46.1 µM] | / | / | / | 1 | 3%[46.1 µM]
CCOC(=O)/C(=N\Nc1ccc(Br)cc1)N1CCN(c2ccccc2OC)CC1 | -21% | ? | 15µM* | ? | 6 | -25%[46.1 µM]
CN(C)c1nc(N/N=C/c2ccccc2O)nc(Nc2ccc(F)cc2)n1 | ? | ? | 3.7µM* | 2% | ? | ?
CC(C)n1cc(/C=N/Nc2ccc(Cl)c(C(=O)O)c2)c2ccccc21 | / | / | 131% | 16% | / | /
Cc1cc(/C=N\NC(=O)COc2cccc3cccnc23)c(C)n1-c1ccccc1 | 0% | ? | ? | 6.6µM* | ? | ?
Oc1[nH]c2ccccc2c1N=NC(=S)NCCc1ccccc1 | ? | -16% | -13% | 0% | 69 | ?
COc1ccccc1/C=C1\SC(=O)N(CCC(=O)N2CCCCC2CCO)C1=O (stereo not drawn) | / | -28% | ? | 9.3µM* | -23 | /
